Assay [1] in a line: kinase inhibitors against Plasmodium liver-stage infection, cell-based, known kinase inhibitor set, luminescence, hepatoma host viability (AID 624392; call rule not given here;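 further: infected cells incubated roughly two days before readout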). The following applies: Plasmodium liver stage in hepatoma cells, luciferase luminescence, concentration not given here; liver cell % of control: measured here: host liver cell viability; parasite % of control: stronger effect = lower value.

Assay [2] can be described thus: modulators of glucocorticoid suppression of NF-kB, cell-based, luciferase, IL-1B stimulus, dexamethasone (AID 624486; call rule not given here;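 on percent of negative control (+Dex): 100% = mean signal of vehicle control wells on the plate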). The note with it: NF-kB luciferase reporter, IL-1B + dexamethasone, luminescence; percent of negative control (+Dex): actives lie on both sides, concentration not given here; z-score: measured here: IL-1B alone, no Dex. On the technique in general: Reporter assays use an easily measured gene product as a stand-in for the process of interest.

Assay [3] can be described thus: kinase inhibitors altering Pseudomonas killing of worms, whole organism (AID 651566; call rule not given here;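 further: tested at 14 µM; sign flipped so higher z means a lower ratio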). The following applies: C. elegans killed by P. aeruginosa, survival ratio.
Assay [4] is described as follows: activators of macrophage pro-inflammatory response, cell-based, murine, luminescence (AID 652131; call rule not given here). The note with it: murine macrophage pro-inflammatory reporter, stronger effect = higher value.
Assay [5] in a line: survival rescue of mitochondrial mutant cells in low glucose, primary screen, MELAS cybrids, Rieske KO mouse fibroblasts, CellTiter-Glo (AID 1508586;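 active means mean z-score across replicates of 1.96 or higher in either the MELAS or the Rieske mutant cell line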;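 further: z relative to plate mean and SD of compound and empty wells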). (In general: In ATP-based viability assays light output follows the ATP content of the culture.)
Assay [6] is described as follows: ovarian cancer cell viability with rucaparib, profiling panel, oncology-focused library, rucaparib conditional (AID 1508598). The following applies: patient-derived ovarian cancer cells, CellTiter-Glo viability, 144 h, stronger effect = lower value.
The nature of assay [7]: viability rescue of complex I mutant cybrids, primary screen, cell-based, galactose medium, ATP luminescence (AID 1645843;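 active means z-score of at least 1.8 in each of two replicates, scored against plate mean and spread of sample wells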;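 further: positive z means more ATP and so rescue of galactose-driven cybrid death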). The note with it: complex I mutant cybrid cells, 72 h, stronger effect = higher value.
[8] abbreviates: MELAS cybrid survival, CellTiter-Glo 48 h, stronger effect = higher value.
[9] abbreviates: Rieske KO mouse fibroblast survival, CellTiter-Glo 72 h.
The mark [10] stands for this setting: at 0.000305 µM, OCI-C5x cells, with rucaparib 10 µM, 100% = cells with rucaparib alone.
The mark [11] stands for this setting: at 0.000305 µM, OCI-C5x cells, without rucaparib.
Setting [12] is: at 0.000305 µM, OCI-P5x cells, with rucaparib 20 µM, 100% = cells with rucaparib alone.
[13] abbreviates: at 0.000305 µM, OCI-P5x cells, without rucaparib.
[14] abbreviates: at 0.00122 µM, OCI-C5x cells, with rucaparib 10 µM, 100% = cells with rucaparib alone.
The mark [15] stands for this setting: at 0.00122 µM, OCI-C5x cells, without rucaparib.
Setting [16] is: at 0.00122 µM, OCI-P5x cells, with rucaparib 20 µM, 100% = cells with rucaparib alone.
Where [17] appears, read: at 0.00122 µM, OCI-P5x cells, without rucaparib.
Setting [18] is: at 0.00488 µM, OCI-C5x cells, with rucaparib 10 µM, 100% = cells with rucaparib alone.
Setting [19] is: at 0.00488 µM, OCI-C5x cells, without rucaparib.
Setting [20] is: at 0.00488 µM, OCI-P5x cells, with rucaparib 20 µM, 100% = cells with rucaparib alone.
The mark [21] stands for this setting: at 0.00488 µM, OCI-P5x cells, without rucaparib.
The mark [22] stands for this setting: at 0.0195 µM, OCI-C5x cells, with rucaparib 10 µM, 100% = cells with rucaparib alone.
Where [23] appears, read: at 0.0195 µM, OCI-C5x cells, without rucaparib.
Where [24] appears, read: at 0.0195 µM, OCI-P5x cells, with rucaparib 20 µM, 100% = cells with rucaparib alone.
The mark [25] stands for this setting: at 0.0195 µM, OCI-P5x cells, without rucaparib.
Setting [26] is: at 0.0781 µM, OCI-C5x cells, with rucaparib 10 µM, 100% = cells with rucaparib alone.
Where [27] appears, read: at 0.0781 µM, OCI-C5x cells, without rucaparib.
Where [28] appears, read: at 0.0781 µM, OCI-P5x cells, with rucaparib 20 µM, 100% = cells with rucaparib alone.
Where [29] appears, read: at 0.0781 µM, OCI-P5x cells, without rucaparib.
[30] abbreviates: at 0.313 µM, OCI-C5x cells, with rucaparib 10 µM, 100% = cells with rucaparib alone.
[31] abbreviates: at 0.313 µM, OCI-C5x cells, without rucaparib.
The mark [32] stands for this setting: at 0.313 µM, OCI-P5x cells, with rucaparib 20 µM, 100% = cells with rucaparib alone.
[33] abbreviates: at 0.313 µM, OCI-P5x cells, without rucaparib.
[34] abbreviates: at 1.25 µM, OCI-C5x cells, with rucaparib 10 µM, 100% = cells with rucaparib alone.
The mark [35] stands for this setting: at 1.25 µM, OCI-C5x cells, without rucaparib.
[36] abbreviates: at 1.25 µM, OCI-P5x cells, with rucaparib 20 µM, 100% = cells with rucaparib alone.
The mark [37] stands for this setting: at 1.25 µM, OCI-P5x cells, without rucaparib.
The mark [38] stands for this setting: at 5 µM, OCI-C5x cells, with rucaparib 10 µM, 100% = cells with rucaparib alone.
[39] abbreviates: at 5 µM, OCI-C5x cells, without rucaparib.
The mark [40] stands for this setting: at 5 µM, OCI-P5x cells, with rucaparib 20 µM, 100% = cells with rucaparib alone.
Setting [41] is: at 5 µM, OCI-P5x cells, without rucaparib.

Calls of active or inactive are those of the source.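 How the source made its calls, unless noted: active means normalized viability below 100% at a tested concentration; inactive means the rest.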

Regarding `Cc1cccc(Nc2ncc(-c3ccccc3)o2)c1`, the liver cell % of control in assay [1] turned out to be 79.5%. The parasite % of control in assay [1] is 180% (inactive). Besides, the percent of negative control (+Dex) in assay [2] is 272% (active). The z-score was 15.2 in assay [2]; -1.25 (inactive) in assay [3]; 1.33 (inactive) in assay [4]; 0.673 (inactive) in assay [5] (setting [8]); -0.569 in assay [5] (setting [9]).
With `COc1cccc2c1C(=O)c1c(O)c3c(c(O)c1C2=O)C[C@@](O)(C(C)=O)C[C@H]3O[C@H]1C[C@H](N)[C@H](O)[C@H](C)O1`, the viability in assay [6] (setting [10]) is 118% (inactive); in assay [6] (setting [11]), 110% (inactive); in assay [6] (setting [12]), 110% (inactive); in assay [6] (setting [13]) it was 105% (inactive); in assay [6] (setting [14]), 123% (inactive); in assay [6] (setting [15]) it was 101% (inactive). In addition, the viability in assay [6] (setting [16]) was 99.8% (active); in assay [6] (setting [17]), 101% (inactive); in assay [6] (setting [18]), 125% (inactive); in assay [6] (setting [19]), 152% (inactive); in assay [6] (setting [20]), 99.2% (active); in assay [6] (setting [21]), 94.6% (active). For the same compound, the viability was 198% (inactive) in assay [6] (setting [22]); 201% (inactive) in assay [6] (setting [23]); 84.2% (active) in assay [6] (setting [24]); 43% (active) in assay [6] (setting [25]); 180% (inactive) in assay [6] (setting [26]); 105% (inactive) in assay [6] (setting [27]). For the same compound, the viability is 74.4% (active) in assay [6] (setting [28]); 26.5% (active) in assay [6] (setting [29]); 101% (inactive) in assay [6] (setting [30]); 5.28% (active) in assay [6] (setting [31]); 25.9% (active) in assay [6] (setting [32]); 10.5% (active) in assay [6] (setting [33]). Besides, the viability was 2.76% (active) in assay [6] (setting [34]); 1.21% (active) in assay [6] (setting [35]); 15.7% (active) in assay [6] (setting [36]); 5.33% (active) in assay [6] (setting [37]); 2.96% (active) in assay [6] (setting [38]); 1.85% (active) in assay [6] (setting [39]). In addition, the viability was 4.23% (active) in assay [6] (setting [40]) and 3.15% (active) in assay [6] (setting [41]).
For `O=C(NCCn1ccnc1)c1cc(NCC2CC2)cc(S(=O)(=O)N2CCCC2)c1`, the figures for the z-score in assay [5] (setting [8]), in assay [5] (setting [9]) and in assay [7] were -0.151 (inactive), 0.62 and 1.69 (inactive), respectively.
For `O=C1CCCc2occ(C(=O)N3CC(=O)N(Cc4ccccc4)CC(OCc4ccccn4)C3)c21` (configuration not stated), the z-score in assay [5] (setting [8]) was -0.412 (inactive); in assay [5] (setting [9]) it was -0.733; in assay [7], 2.83 (inactive).
Turning to `O=C(Nc1ccc(Oc2ccc3nc(NC(=O)c4ccco4)[nH]c3c2)cc1)Nc1cc(C(F)(F)F)ccc1F`, the liver cell % of control in assay [1] worked out at 140%. Further, the parasite % of control in assay [1] is 37.4% (inactive). The percent of negative control (+Dex) in assay [2] is 81.5% (inactive). The z-score in assay [2] is -2.38; in assay [3], -0.605 (inactive); in assay [4], -0.544 (inactive); in assay [5] (setting [8]), -1.24; in assay [5] (setting [9]), 6.9.
Turning to `Cc1nn(C)cc1CNc1cc(C(=O)NCc2cn3ccccc3n2)cc(S(=O)(=O)NC(C)C)c1`, the figures for the z-score in assay [5] (setting [8]), in assay [5] (setting [9]) and in assay [7] were -0.236 (inactive), -0.702 and -0.11 (inactive), respectively.
For `CO[C@H]1/C=C\C=C(\C)C(=O)NC2=CC(=O)C(NCCN(C)C)=C(C[C@@H](C)C[C@H](OC)[C@H](O)[C@@H](C)/C=C(\C)[C@@H]1OC(N)=O)C2=O`, the viability in assay [6] (setting [10]) is 108% (inactive); in assay [6] (setting [11]), 108% (inactive); in assay [6] (setting [12]), 120% (inactive); in assay [6] (setting [13]) it was 116% (inactive); in assay [6] (setting [14]), 109% (inactive); in assay [6] (setting [15]) it was 109% (inactive). For the same compound, the viability in assay [6] (setting [16]) is 114% (inactive); in assay [6] (setting [17]) it was 114% (inactive); in assay [6] (setting [18]) it was 107% (inactive); in assay [6] (setting [19]), 107% (inactive); in assay [6] (setting [20]), 117% (inactive); in assay [6] (setting [21]) it was 117% (inactive). Besides, the viability in assay [6] (setting [22]) was 118% (inactive); in assay [6] (setting [23]), 82.9% (active); in assay [6] (setting [24]), 50.4% (active); in assay [6] (setting [25]), 17.3% (active); in assay [6] (setting [26]), 91.8% (active); in assay [6] (setting [27]), 27.4% (active). The viability is 17.4% (active) in assay [6] (setting [28]); 9.22% (active) in assay [6] (setting [29]); 26.5% (active) in assay [6] (setting [30]); 10.1% (active) in assay [6] (setting [31]); 7.13% (active) in assay [6] (setting [32]); 5.68% (active) in assay [6] (setting [33]). Further, the viability in assay [6] (setting [34]) is 7.91% (active); in assay [6] (setting [35]), 4.98% (active); in assay [6] (setting [36]), 6.01% (active); in assay [6] (setting [37]), 3.54% (active); in assay [6] (setting [38]), 8.19% (active); in assay [6] (setting [39]) it was 4.12% (active). Besides, the viability in assay [6] (setting [40]) was 4.71% (active); in assay [6] (setting [41]), 2.66% (active).
The compound `CCS(=O)(=O)c1ccc(OC)c(Nc2ncc(-c3cccc(C(C)=O)c3)o2)c1` returned a liver cell % of control in assay [1] of 169%. The parasite % of control in assay [1] is 48.2% (inactive). In assay [2], the percent of negative control (+Dex) was 87% (inactive). Besides, the z-score was 0.415 in assay [2]; 0.56 (inactive) in assay [3]; -0.091 (inactive) in assay [4]; 1.14 (inactive) in assay [5] (setting [8]); -0.327 in assay [5] (setting [9]).
For the compound `C[C@H]1C[C@H]2[C@@H]3CCC4=CC(=O)C=C[C@]4(C)[C@@H]3C(=O)C[C@]2(C)[C@]1(O)C(=O)CO`, the viability in assay [6] (setting [10]) is 114% (inactive); in assay [6] (setting [11]), 123% (inactive); in assay [6] (setting [12]) it was 96.8% (active); in assay [6] (setting [13]) it was 119% (inactive); in assay [6] (setting [14]) it was 118% (inactive); in assay [6] (setting [15]), 124% (inactive). For the same compound, the viability in assay [6] (setting [16]) was 105% (inactive); in assay [6] (setting [17]) it was 116% (inactive); in assay [6] (setting [18]) it was 110% (inactive); in assay [6] (setting [19]), 119% (inactive); in assay [6] (setting [20]), 96.6% (active); in assay [6] (setting [21]) it was 119% (inactive). Moreover, the viability was 113% (inactive) in assay [6] (setting [22]); 122% (inactive) in assay [6] (setting [23]); 103% (inactive) in assay [6] (setting [24]); 122% (inactive) in assay [6] (setting [25]); 109% (inactive) in assay [6] (setting [26]); 122% (inactive) in assay [6] (setting [27]). The viability in assay [6] (setting [28]) was 102% (inactive); in assay [6] (setting [29]) it was 125% (inactive); in assay [6] (setting [30]), 111% (inactive); in assay [6] (setting [31]) it was 125% (inactive); in assay [6] (setting [32]), 100% (inactive); in assay [6] (setting [33]), 126% (inactive). In addition, the viability in assay [6] (setting [34]) is 125% (inactive); in assay [6] (setting [35]), 129% (inactive); in assay [6] (setting [36]), 108% (inactive); in assay [6] (setting [37]), 130% (inactive); in assay [6] (setting [38]), 119% (inactive); in assay [6] (setting [39]), 148% (inactive).

In general, viability refers to a read-out of living cells in per cent, often relative to untreated cells.
